From PubChem BioAssay (NCATS)
Several values for one entry are separate records, joined by “and”; a condition that tells them apart may be missing. Equal entries are not always repeated. Results filed as inconclusive are left out. A number with no mark means an inactive call. Activity calls are given as the source filed them. Calls follow the shape of the dose curve; as a rule, active = well fitted curve in the direction sought with a large enough effect; inconclusive = small, poorly fitted or top-dose-only effect, or another doubt; inactive = no such curve, though single readings can be large; an effect the other way counts as inactive or inconclusive.

Test: qHTS Assay for Identifying Gametocytocidal Compounds (AID 743244);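 as to max response: actives lower the fluorescent signal which means gametocytes are killed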
Settings: P. falciparum 3D7 stage III-V gametocytes, alamarBlue, 72 h; max response: stronger effect = lower value
Procedure, shortened: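 Using 20,000 stage III–V 3D7 gametocytes per well, compounds were incubated 72 h under 37 °C/5% CO2. Viability was then assessed by 24 h alamarBlue reduction, measured fluorometrically at 525/598 nm.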
% is scaled to controls: 0 for no effect and ±100 for the full control effect; potency is read from the fitted curve at half-maximal effect.

| SMILES | max response | Potency |
| --- | --- | --- |
| CC(C)=CCC/C(C)=C/CC/C(C)=C/CCC(=O)OC/C=C(\C)CCC=C(C)C | -4.29% | – |
| OCCCc1ccccc1 | -2.92% | – |
| C[C@]12CCC(=O)C=C1CC[C@@H]1[C@@H]2[C@@H](O)C[C@@]2(C)[C@H]1CC[C@]2(O)C(=O)COC(=O)CCC(=O)O | -22.1% | – |
| CC1CN(c2cc3c(cc2F)c(=O)c(C(=O)O)cn3-c2ccc(F)cc2F)CCN1 (stereo not drawn) | -18.1% | – |
| CC(=O)OCC[N+](C)(C)C | 0.348% | – |
| O=C(O)/C=C(\CC(=O)O)C(=O)O | 8.32% | – |
| CC(C)(C)C(O)/C=C/c1ccc2c(c1)OCO2 (stereo not drawn) | -15.2% | – |
| CO[C@]1(NC(=O)CSC(F)F)C(=O)N2C(C(=O)O)=C(CSc3nnnn3CCO)CO[C@H]21 | 19.9% | – |
| OC(CCCN1CCCCC1)(c1ccccc1)c1ccccc1 | -13.7% | – |
| CC(C(=O)O)c1ccc(/C=C2\CCCCC2=O)cc1 (stereo not drawn) | -9.38% | – |
| COc1ccccc1OCC1CNC(=O)O1 (stereo not drawn) | -14.2% | – |
| CCCC(=O)O[C@]1(C(=O)CCl)[C@@H](C)C[C@H]2[C@@H]3CCC4=CC(=O)C=C[C@]4(C)[C@@]3(F)C(=O)C[C@@]21C | 13.2% | – |
| CCc1cc(S(=O)(=O)O)c2cc(C(C)C)cccc1-2 | 0.277% | – |
| OCc1cccnc1 | -22.7% | – |
| O=C1OC2(c3ccccc31)c1cc(I)c(O)c(I)c1Oc1c2cc(I)c(O)c1I | -3.42% | – |
| CCN1CCN(C(=O)N[C@@H](C(=O)N[C@@H]2C(=O)N3[C@@H]2SC(C)(C)[C@H]3C(=O)O)c2ccccc2)C(=O)C1=O | -7.03% | – |
| C=CCOc1cc(Cl)ccc1C(=O)NCCN(CC)CC | 9.51% | – |
| CC(=O)OCC(=O)[C@@]1(O)CCC2C3CCC4=CC(=O)CC[C@]4(C)C3[C@@H](O)C[C@@]21C (stereo partly drawn) | -8.54% | – |

| SMILES | max response | Potency |
| --- | --- | --- |
| C[N+]1(C)CCC(OC(=O)C(O)(c2ccccc2)C2CCCC2)C1 (stereo not drawn) | -10.9% and -9.67% | – |
| Nc1ccc2cc3ccc(N)cc3nc2c1 | – | 12.6 µM (active) |
| CCOC(=O)OCC/C(SC(=O)OCC)=C(\C)N(C=O)Cc1cnc(C)nc1N | 11.2% | – |
| CN1CCC(=C2c3ccccc3CCc3cccnc32)CC1 | 7.49% | – |
| CCOC(=O)c1ccc(OCCN2C[C@H](O)[C@@H](O)[C@H](O)[C@H]2CO)cc1 | -1.08% | – |
| CC(C)(C)c1nnc(NS(=O)(=O)c2ccccc2)s1 | 0.521% | – |
| CCCCCC[C@@H](CCC)C(=O)O | 16.9% | – |
| CC(=O)OCC(=O)[C@@]1(O)[C@H](OC(C)=O)C[C@H]2[C@@H]3CCC4=CC(=O)C=C[C@]4(C)[C@@]3(F)[C@@H](O)C[C@@]21C | -5.18% | – |
| Cc1cc(OCCOCC[N+](C)(C)Cc2ccccc2)ccc1C(C)(C)CC(C)(C)C | – | 7.08 µM (active) |
| O=C(OCC(COC(=O)c1cccnc1)(COC(=O)c1cccnc1)COC(=O)c1cccnc1)c1cccnc1 | 13.3% | – |
| CCCCCC1Nc2cc(C(F)(F)F)c(S(N)(=O)=O)cc2S(=O)(=O)N1 (stereo not drawn) | 13.4% | – |
| O=P(O)(O)OCC(O)CO (stereo not drawn) | 11.3% | – |
| O=[N+]([O-])c1ccc(O)c2ncccc12 | – | 8.91 µM (active) |
| NCC(=O)O | -6.74% | – |
| CC(NCCC(c1ccccc1)c1ccccc1)c1ccccc1 (stereo not drawn) | – | 12.6 µM (active) |
| CC(=O)CC/C=C(\C)CC/C=C(\C)CC/C=C(\C)CCC=C(C)C | -1.07% | – |
| CC(=O)O[C@@H]1C(=O)O[C@@H]2[C@H]1OC(=O)[C@@H]2OC(C)=O | 14.5% | – |

Test: qHTS assay for cell viability of the p53RE-bla HCT-116 cell line (AID 743292); also: nearly all actives have a fitted effect of over 55% in size
Settings: p53RE-bla HCT-116 viability, ATP luminescence, 16 h; series mostly up to 95 µM
Procedure, shortened: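 ATP-based luminescence, 16 h compound exposure at 37 C, p53RE-bla HCT-116 cells at 4,000/well.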

| SMILES | Potency |
| --- | --- |
| Nc1cccc2c(N)cccc12 | inactive |
| CCN(CC)CCOc1ccc(/C(=C(\Cl)c2ccccc2)c2ccccc2)cc1 | 70.8 µM (active) |
| O=C(Nc1ccc(Cl)cc1)Nc1ccc(Cl)c(Cl)c1 | inactive |
